For two sequences, binding signal results are on record in paper PMC7862700, “An all-to-all approach to the identification of sequence-specific readers for epigenetic DNA modifications on cytosine”.

Common to all, as to test: DAPPL (digital affinity profiling via proximity ligation, sequencing); 10 mM Tris-HCl pH 7.5, 50 mM NaCl, 1 mM DTT, 4% glycerol, room temperature, 30 min; GST-TFs on glutathione beads, 16-mer random dsDNA library, 0.1% formaldehyde crosslink after washing; high values mean tight binding
Conditions in all cases: protein: recombinant; tags: N-terminal GST; dsDNA, one strand shown

Assay [1] has as its target T1, GABPA (Homo sapiens, UniProt Q06546 1-454).
T1 sequence: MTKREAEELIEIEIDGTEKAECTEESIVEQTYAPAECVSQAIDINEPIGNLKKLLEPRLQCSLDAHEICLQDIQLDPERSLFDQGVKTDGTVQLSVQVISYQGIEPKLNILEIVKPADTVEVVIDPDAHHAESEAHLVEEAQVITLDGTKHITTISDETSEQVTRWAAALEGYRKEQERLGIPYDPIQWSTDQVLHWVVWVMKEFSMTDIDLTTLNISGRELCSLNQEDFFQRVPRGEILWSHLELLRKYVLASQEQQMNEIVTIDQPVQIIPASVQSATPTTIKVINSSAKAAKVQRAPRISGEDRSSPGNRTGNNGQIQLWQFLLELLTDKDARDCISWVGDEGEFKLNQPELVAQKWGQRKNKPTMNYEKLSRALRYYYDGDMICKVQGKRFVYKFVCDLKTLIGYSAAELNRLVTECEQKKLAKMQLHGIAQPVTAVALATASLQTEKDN
The method in brief:
(§1)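 Sequencing on an Illumina NextSeq500 followed washing, crosslinking with 0.1% formaldehyde, proximity ligation (BsaI/T4 ligase, 1 h, 37 °C) and PCR amplification of pools that had been incubated for 30 min at room temperature with 200 nmole of a random double-stranded 16-mer DNA library in Tris/NaCl/DTT/glycerol buffer. Each pool held DNA-barcoded human transcription factors, expressed in yeast as GST fusions and captured on glutathione beads, plus a tag-only sample. Binding signal is a hexamer's read frequency for a factor divided by its frequency in the tag-only sample.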

Assay [2] has as its target T2, ERG (Homo sapiens, UniProt P11308 1-479).
T2 sequence: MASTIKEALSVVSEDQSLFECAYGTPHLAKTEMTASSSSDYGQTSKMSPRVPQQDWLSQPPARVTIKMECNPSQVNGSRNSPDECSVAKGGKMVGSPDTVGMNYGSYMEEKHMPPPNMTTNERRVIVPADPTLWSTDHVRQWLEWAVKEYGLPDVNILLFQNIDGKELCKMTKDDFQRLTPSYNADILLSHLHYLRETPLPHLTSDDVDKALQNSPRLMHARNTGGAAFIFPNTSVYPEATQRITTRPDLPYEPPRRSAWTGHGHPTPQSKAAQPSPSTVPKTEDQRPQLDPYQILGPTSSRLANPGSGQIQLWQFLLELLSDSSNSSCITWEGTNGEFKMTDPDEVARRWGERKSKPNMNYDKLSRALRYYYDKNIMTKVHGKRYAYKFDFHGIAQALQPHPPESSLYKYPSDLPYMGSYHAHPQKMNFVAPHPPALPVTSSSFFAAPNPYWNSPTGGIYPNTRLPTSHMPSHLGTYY
In outline:
as §1

Assay [3] addresses ELF1 (Homo sapiens, UniProt P32519 1-619). The method in brief: as §1
Assay [4] deals with T3, EHF (Homo sapiens, UniProt Q9NZC4 1-300).
T3 sequence: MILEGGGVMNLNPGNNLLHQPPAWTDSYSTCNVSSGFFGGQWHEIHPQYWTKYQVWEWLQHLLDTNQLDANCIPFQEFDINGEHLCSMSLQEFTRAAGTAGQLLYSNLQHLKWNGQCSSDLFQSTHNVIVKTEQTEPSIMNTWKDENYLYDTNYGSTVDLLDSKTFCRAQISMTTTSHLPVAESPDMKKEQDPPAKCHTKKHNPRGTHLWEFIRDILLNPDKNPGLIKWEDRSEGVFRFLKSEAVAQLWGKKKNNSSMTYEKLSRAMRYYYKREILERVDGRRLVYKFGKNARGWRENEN
The method in brief:
as §1

The target of assay [5] is SPIB (Homo sapiens, UniProt Q01892 1-262). The method in brief: as §1
Assay [6] concerns the target T4, ELK3 (Homo sapiens, UniProt P41970 1-407).
T4 sequence: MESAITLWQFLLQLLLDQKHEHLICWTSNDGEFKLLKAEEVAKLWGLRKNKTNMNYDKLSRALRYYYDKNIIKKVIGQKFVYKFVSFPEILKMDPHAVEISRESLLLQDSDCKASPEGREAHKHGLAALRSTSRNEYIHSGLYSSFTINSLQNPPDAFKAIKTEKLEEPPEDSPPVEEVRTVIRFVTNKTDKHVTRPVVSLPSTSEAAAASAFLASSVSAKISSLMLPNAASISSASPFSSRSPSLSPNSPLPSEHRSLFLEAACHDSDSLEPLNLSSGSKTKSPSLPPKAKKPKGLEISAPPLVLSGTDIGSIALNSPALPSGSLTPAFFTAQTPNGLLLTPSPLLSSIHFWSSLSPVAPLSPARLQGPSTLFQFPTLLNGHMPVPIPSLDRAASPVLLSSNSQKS
In outline:
as §1

In assay [7] the target is T5, SPIC (Homo sapiens, UniProt Q8N5J4 1-248).
T5 sequence: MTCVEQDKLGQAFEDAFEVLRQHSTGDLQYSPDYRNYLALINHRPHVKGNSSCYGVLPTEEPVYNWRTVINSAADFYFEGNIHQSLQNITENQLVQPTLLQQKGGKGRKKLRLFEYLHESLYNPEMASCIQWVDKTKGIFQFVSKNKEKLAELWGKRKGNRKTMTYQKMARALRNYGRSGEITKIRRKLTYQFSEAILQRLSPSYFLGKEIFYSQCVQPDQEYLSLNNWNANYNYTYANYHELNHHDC
The method in brief: as §1

The target in assay [8] is ELF4 (Homo sapiens, UniProt Q99607 1-663). The method in brief: as §1
Assay [9] has as its target T6, ELK4 (Homo sapiens, UniProt P28324-2 1-405).
T6 sequence: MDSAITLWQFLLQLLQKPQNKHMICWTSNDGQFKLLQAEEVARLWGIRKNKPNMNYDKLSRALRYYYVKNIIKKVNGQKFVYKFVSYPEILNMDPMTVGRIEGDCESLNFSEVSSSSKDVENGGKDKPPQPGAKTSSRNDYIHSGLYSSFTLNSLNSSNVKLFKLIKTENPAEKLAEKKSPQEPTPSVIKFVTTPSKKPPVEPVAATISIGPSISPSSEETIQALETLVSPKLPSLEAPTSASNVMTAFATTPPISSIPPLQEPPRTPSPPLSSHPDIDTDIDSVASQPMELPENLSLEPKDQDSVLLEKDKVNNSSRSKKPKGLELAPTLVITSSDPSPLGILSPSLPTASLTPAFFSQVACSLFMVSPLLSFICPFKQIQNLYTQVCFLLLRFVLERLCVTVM
The method in brief:
as §1

The target in assay [10] is T7, ELF3 (Homo sapiens, UniProt P78545 1-371).
T7 sequence: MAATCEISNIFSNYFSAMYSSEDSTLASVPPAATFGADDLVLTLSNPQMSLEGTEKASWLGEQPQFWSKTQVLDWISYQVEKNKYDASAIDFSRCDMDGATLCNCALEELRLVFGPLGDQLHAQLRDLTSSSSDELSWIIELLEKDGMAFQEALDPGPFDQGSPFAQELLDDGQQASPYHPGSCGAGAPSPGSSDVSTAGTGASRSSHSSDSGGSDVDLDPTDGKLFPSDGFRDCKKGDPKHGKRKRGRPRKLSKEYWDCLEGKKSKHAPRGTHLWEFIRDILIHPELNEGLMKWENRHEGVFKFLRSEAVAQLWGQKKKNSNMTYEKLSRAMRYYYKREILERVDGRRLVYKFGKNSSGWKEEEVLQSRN
In outline:
as §1

The target of assay [11] is T8, ERF (Homo sapiens, UniProt P50548 1-548).
T8 sequence: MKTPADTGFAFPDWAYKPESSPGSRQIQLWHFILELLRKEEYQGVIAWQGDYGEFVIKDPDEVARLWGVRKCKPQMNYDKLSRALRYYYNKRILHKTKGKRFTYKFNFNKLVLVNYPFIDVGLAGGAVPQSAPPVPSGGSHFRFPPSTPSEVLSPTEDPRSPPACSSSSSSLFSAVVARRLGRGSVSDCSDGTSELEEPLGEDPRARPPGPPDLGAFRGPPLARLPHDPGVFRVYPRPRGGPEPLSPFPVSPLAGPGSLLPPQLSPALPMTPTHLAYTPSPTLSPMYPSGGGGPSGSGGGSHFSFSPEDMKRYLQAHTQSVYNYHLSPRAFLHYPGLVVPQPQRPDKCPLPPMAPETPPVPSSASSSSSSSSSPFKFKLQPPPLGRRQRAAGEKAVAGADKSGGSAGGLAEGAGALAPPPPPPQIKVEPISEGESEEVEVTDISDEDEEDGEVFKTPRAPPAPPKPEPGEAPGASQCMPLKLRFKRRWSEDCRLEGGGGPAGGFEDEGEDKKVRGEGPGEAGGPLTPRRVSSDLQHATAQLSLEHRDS
The method in brief:
as §1

Assay [12] has as its target T9, ETV3L (Homo sapiens, UniProt Q6ZN32 1-361).
T9 sequence: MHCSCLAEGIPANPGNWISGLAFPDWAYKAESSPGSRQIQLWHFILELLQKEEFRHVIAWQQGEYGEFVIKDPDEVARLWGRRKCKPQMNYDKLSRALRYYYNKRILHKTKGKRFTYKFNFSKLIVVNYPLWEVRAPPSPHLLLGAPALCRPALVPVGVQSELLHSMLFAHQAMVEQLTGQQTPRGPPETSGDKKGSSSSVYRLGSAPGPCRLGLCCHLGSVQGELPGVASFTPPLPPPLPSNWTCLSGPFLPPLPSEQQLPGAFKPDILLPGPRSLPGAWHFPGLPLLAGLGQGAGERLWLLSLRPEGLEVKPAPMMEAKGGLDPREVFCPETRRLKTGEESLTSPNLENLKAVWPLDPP
In outline:
as §1

In assay [13] the target is T10, SPDEF (Homo sapiens, UniProt O95238 1-335).
T10 sequence: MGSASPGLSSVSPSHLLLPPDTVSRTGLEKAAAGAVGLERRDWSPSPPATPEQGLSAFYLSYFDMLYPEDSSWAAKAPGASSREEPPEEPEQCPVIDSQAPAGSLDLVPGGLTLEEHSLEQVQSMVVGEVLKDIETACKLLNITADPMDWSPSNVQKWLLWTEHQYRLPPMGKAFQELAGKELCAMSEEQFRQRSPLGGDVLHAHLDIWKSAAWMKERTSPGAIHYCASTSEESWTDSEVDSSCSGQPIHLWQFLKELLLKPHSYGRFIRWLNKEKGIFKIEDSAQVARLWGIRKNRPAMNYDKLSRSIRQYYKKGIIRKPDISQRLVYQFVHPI
The method in brief: as §1

Assay [14] addresses T11, ETV7 (Homo sapiens, UniProt Q9Y603 1-341).
T11 sequence: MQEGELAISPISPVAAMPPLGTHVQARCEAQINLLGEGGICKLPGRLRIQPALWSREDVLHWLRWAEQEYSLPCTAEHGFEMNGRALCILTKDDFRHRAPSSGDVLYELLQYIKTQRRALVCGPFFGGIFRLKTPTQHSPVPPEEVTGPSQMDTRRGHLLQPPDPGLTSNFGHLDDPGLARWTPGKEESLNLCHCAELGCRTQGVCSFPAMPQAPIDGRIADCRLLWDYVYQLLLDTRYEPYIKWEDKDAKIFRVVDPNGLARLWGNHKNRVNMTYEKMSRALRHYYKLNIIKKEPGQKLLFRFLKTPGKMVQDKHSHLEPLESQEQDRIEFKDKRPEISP
The method in brief:
as §1

ELF4, sequence (Q99607 whole entry): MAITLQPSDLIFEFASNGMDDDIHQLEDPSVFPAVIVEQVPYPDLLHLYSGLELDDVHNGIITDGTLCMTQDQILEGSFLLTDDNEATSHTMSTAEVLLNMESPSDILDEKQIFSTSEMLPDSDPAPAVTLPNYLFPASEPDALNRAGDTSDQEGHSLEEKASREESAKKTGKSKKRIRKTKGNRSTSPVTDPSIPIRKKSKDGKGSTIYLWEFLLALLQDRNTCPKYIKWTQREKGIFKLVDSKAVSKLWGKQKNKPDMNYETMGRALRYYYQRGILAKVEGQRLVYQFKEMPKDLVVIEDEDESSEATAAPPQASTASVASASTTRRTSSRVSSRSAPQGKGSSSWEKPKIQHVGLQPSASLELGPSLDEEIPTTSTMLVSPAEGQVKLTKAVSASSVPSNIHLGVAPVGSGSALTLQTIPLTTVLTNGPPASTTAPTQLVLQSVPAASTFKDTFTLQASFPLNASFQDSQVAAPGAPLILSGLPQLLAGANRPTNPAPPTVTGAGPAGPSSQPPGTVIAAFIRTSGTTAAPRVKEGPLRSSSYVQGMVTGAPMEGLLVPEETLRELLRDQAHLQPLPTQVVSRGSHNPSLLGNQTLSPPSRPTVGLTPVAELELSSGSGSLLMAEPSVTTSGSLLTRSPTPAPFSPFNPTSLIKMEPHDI
ELF1, sequence (P32519 whole entry): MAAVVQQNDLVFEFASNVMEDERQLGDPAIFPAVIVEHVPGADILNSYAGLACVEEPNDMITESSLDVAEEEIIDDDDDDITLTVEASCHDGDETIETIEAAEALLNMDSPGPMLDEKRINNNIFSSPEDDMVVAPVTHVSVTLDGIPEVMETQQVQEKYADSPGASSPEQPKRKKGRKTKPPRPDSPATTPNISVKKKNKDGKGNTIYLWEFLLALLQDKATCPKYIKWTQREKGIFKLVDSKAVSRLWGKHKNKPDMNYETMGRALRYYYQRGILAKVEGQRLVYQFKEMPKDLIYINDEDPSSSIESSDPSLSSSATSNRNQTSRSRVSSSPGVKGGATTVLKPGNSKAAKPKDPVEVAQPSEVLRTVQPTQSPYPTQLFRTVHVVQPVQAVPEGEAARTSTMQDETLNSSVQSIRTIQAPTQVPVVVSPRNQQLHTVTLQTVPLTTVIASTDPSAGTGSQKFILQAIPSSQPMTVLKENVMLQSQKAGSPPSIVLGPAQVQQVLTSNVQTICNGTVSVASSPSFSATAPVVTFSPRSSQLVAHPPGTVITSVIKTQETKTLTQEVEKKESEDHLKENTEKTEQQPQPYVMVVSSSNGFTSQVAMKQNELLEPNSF
SPIB, sequence (Q01892 whole entry): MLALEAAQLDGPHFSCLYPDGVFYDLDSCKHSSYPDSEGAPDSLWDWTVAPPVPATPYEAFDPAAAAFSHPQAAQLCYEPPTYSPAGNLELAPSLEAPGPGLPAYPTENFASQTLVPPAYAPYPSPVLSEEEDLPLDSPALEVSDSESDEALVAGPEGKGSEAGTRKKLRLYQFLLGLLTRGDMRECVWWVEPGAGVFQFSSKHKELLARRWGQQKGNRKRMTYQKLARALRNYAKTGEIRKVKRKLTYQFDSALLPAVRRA

With CTAGCC, the binding signal was 1 fold enrichment (6-mer frequency, TF over GST control) in assay [1]; 1.01 fold enrichment (6-mer frequency, TF over GST control) in assay [2]; 1.07 fold enrichment (6-mer frequency, TF over GST control) in [3]; 1 fold enrichment (6-mer frequency, TF over GST control) in [4]; 1.02 fold enrichment (6-mer frequency, TF over GST control) in [5]; 1.1 fold enrichment (6-mer frequency, TF over GST control) in [6]. The binding signal in assay [7] was 1.08 fold enrichment (6-mer frequency, TF over GST control); in [8], 1.01 fold enrichment (6-mer frequency, TF over GST control); in assay [9], 1.1 fold enrichment (6-mer frequency, TF over GST control); in assay [10], 1.04 fold enrichment (6-mer frequency, TF over GST control); in [11] it was 1.13 fold enrichment (6-mer frequency, TF over GST control); in assay [12], 1.06 fold enrichment (6-mer frequency, TF over GST control). For the same sequence, the binding signal is 1.02 fold enrichment (6-mer frequency, TF over GST control) in assay [13] and 1.02 fold enrichment (6-mer frequency, TF over GST control) in [14].

For the sequence TGAAGA, the binding signal in [6] is 1.03 fold enrichment (6-mer frequency, TF over GST control); in assay [7] it was 1.01 fold enrichment (6-mer frequency, TF over GST control); in [8], 1.01 fold enrichment (6-mer frequency, TF over GST control); in [9], 1.02 fold enrichment (6-mer frequency, TF over GST control); in assay [11], 1.09 fold enrichment (6-mer frequency, TF over GST control); in assay [14], 1.04 fold enrichment (6-mer frequency, TF over GST control).
